The structures appear in SMILES notation. About 83,000 compounds went through this panel and 20% of them were active in at least one assay; those are over-represented in the sample as a whole.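 Single-concentration screen, 48 h exposure, 96-well plates. Endpoint: percent growth. Below 10 = active.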 Values without a mark were called inactive. The source made the active and inactive calls.

Experiment in all cases: NCI-60 one-dose screen, 48 h (100 = growth as untreated, 0 = no growth, -100 = all killed)
One assay deals with DU-145 prostate. Conditions: 10 µM unless noted.
The subject of another assay is K-562 leukemia. The following applies: 10 µM unless noted.
Another assay deals with MALME-3M melanoma. Conditions: 10 µM unless noted.
For a further assay, the system named is MDA-MB-231 breast. Conditions: 10 µM unless noted.
Another assay has as its system RXF 393 renal. The following applies: 10 µM unless noted.
Another assay deals with SF-268 CNS. Conditions: 10 µM unless noted.
Another assay concerns SF-295 CNS. Conditions: 10 µM unless noted.
In another assay the test system is SF-539 CNS. Conditions: 10 µM unless noted.
For another assay, the system named is UACC-257 melanoma. The following applies: 10 µM.
Another assay deals with M14 melanoma. The following applies: 10 µM unless noted.

In the case of `CCOC(=O)c1nn(-c2ccc(C)cc2)c(=O)c2c(N)c(C#N)c(-c3ccc(OC)cc3)cc12`, the growth in the assay with DU-145 prostate is 109%; with K-562 leukemia, 118%; in the assay on MALME-3M melanoma it was 93.8%; in the assay with MDA-MB-231 breast, 84.8%; in the assay with RXF 393 renal, 104%; in the assay with SF-268 CNS, 95.5%. Further, the growth in the assay with SF-295 CNS is 103%; with SF-539 CNS, 102%; in the assay on UACC-257 melanoma, 107%; in the assay on M14 melanoma it was 102%.
For `C#C[C@]1(O)CC[C@H]2[C@@H]3CC=C4c5sc(-c6ccccn6)nc5CC[C@]4(C)[C@H]3CC[C@@]21C`, the growth with DU-145 prostate is 90.2%; in the assay with K-562 leukemia, 31.9%; in the assay on MALME-3M melanoma, 81.9%; in the assay on MDA-MB-231 breast, 78.6%; in the assay on RXF 393 renal, -34.4% (active); with SF-268 CNS it was 82.4%. Also, the growth was -37.3% (active) with SF-295 CNS, 30.9% in the assay on SF-539 CNS, 70.5% with UACC-257 melanoma and 74.8% with M14 melanoma.
`O=C(COc1ccc(C2SCC(=O)N2c2ccc(F)cc2)cc1)c1ccccc1` (stereo not given): the growth in the assay on DU-145 prostate was 104%; in the assay with K-562 leukemia, 91.6%; in the assay with MALME-3M melanoma it was 97.9%; in the assay with MDA-MB-231 breast it was 81.4%; with RXF 393 renal, 102%; in the assay on SF-268 CNS, 89.4%. Further, the growth with SF-295 CNS is 94.5%; in the assay on SF-539 CNS it was 102%; in the assay with UACC-257 melanoma, 100%; with M14 melanoma it was 93.6%.
In the case of `COc1ccc(NC(=O)[C@H](C)NC(=O)OC(C)(C)C)cc1C(=O)Nc1cccc(-c2cc(=O)c3c(OC)c(OC)c(OC)cc3o2)c1`, the growth is 23% in the assay on DU-145 prostate; 10.6% in the assay with K-562 leukemia; -13.2% (active) with MALME-3M melanoma; -46.4% (active) in the assay with MDA-MB-231 breast; -84.4% (active) with RXF 393 renal; 34.9% in the assay on SF-268 CNS. The growth is -11.4% (active) in the assay on SF-295 CNS, -38.1% (active) with SF-539 CNS, -74.4% (active) in the assay on UACC-257 melanoma and -52.3% (active) with M14 melanoma.
In the case of `O=C(Nc1ccc(Cl)cc1)Nc1nc2ccc([N+](=O)[O-])cc2s1`, the growth with DU-145 prostate was 14%; with K-562 leukemia, 1.43% (active); in the assay on MALME-3M melanoma it was -21.3% (active); in the assay on MDA-MB-231 breast, -17.5% (active); in the assay on RXF 393 renal, -37.2% (active); in the assay with SF-268 CNS, 7.98% (active). For the same molecule, the growth in the assay with SF-295 CNS was -57.9% (active); with SF-539 CNS, -22.3% (active); with UACC-257 melanoma, -32.6% (active); with M14 melanoma it was -20.4% (active).
For `CCOC(=O)c1c(NC(=O)c2ccc(F)cc2F)sc2c1CCC(=O)C2`, the growth in the assay with DU-145 prostate was 94.9%; in the assay on K-562 leukemia, 86.7%; with MALME-3M melanoma, 118%; with MDA-MB-231 breast it was 97.2%; with RXF 393 renal, 117%; with SF-268 CNS, 91.9%. Moreover, the growth with SF-295 CNS was 95.1%; in the assay with SF-539 CNS it was 79.3%; with UACC-257 melanoma, 102%; in the assay with M14 melanoma it was 111%.
Consider `Oc1ccc(CSc2nnc(-c3cnccn3)n2-c2ccccc2)c2cccnc12`, for which the growth was 35.6% with DU-145 prostate; 19.6% in the assay with K-562 leukemia; 42.9% with MALME-3M melanoma; 32.1% with MDA-MB-231 breast; 33.7% in the assay on RXF 393 renal; 22.4% in the assay on SF-268 CNS. The growth in the assay on SF-295 CNS was 7.13% (active); in the assay with SF-539 CNS it was 22.7%; in the assay on UACC-257 melanoma, 17.4%; with M14 melanoma it was 16.8%.
In the case of `COc1ccc(NC(=O)[C@H](C)N)cc1C(=O)Nc1cccc(-c2cc(=O)c3c(OC)c(OC)c(OC)cc3o2)c1`, the growth in the assay with DU-145 prostate was 60.8%; in the assay with K-562 leukemia it was 52.6%; in the assay with MALME-3M melanoma, 86.5%; with MDA-MB-231 breast, 62.3%; with RXF 393 renal it was 71.9%; in the assay on SF-268 CNS, 66.6%. For the same molecule, the growth in the assay with SF-295 CNS is 64.6%; in the assay on SF-539 CNS it was 71.9%; in the assay on UACC-257 melanoma, 109%; with M14 melanoma, 104%.
Take `CCNC(=O)Oc1ccc(/C(=C(/C)c2ccc(Cl)cc2)c2ccc(OCCN3CCCC3)cc2)cc1`: the growth in the assay on DU-145 prostate is 102%; with K-562 leukemia, 13.5%; in the assay with MALME-3M melanoma, 63.6%; in the assay on MDA-MB-231 breast, 88.5%; in the assay on RXF 393 renal it was 66.9%; in the assay on SF-268 CNS it was 90.5%. Also, the growth in the assay on SF-295 CNS is 96.8%; with SF-539 CNS, 76.4%; in the assay with UACC-257 melanoma it was 81.1%; in the assay on M14 melanoma, 68%.
`Oc1ccccc1-c1nnc(SCc2ccc(O)c3ncccc23)n1-c1ccccc1`: the growth in the assay with DU-145 prostate was 22.9%; with K-562 leukemia, 10.8%; in the assay with MALME-3M melanoma it was 0.0457% (active); in the assay with MDA-MB-231 breast, 28.2%; in the assay on RXF 393 renal it was -9.85% (active); with SF-268 CNS, 14.9%. Besides, the growth in the assay on SF-295 CNS was 1.17% (active); with SF-539 CNS, 7.96% (active); in the assay on UACC-257 melanoma, 1.58% (active); in the assay with M14 melanoma, -28.3% (active).
For the molecule `CC1(C)CC[C@]2(C(=O)O)CC[C@]3(C)C(=CCC4[C@@]5(C)C[C@@H](O)[C@@H]6OC(c7ccccc7O)OC[C@@]6(C)C5CC[C@]43C)C2C1` (stereo not given in full), the growth with DU-145 prostate was 44.1%; in the assay with K-562 leukemia, 40.6%; in the assay with MALME-3M melanoma, 83.9%; in the assay with MDA-MB-231 breast, 82.5%; with RXF 393 renal, 76.9%; in the assay on SF-268 CNS, 56%. The growth with SF-295 CNS was 30.2%; in the assay with SF-539 CNS it was 63.7%; in the assay with UACC-257 melanoma, 93.7%; in the assay with M14 melanoma, 43.3%.
As for `Cn1cc(-c2nnc(N)nc2-c2cn(C)c3ccc(F)cc23)c2cc(F)ccc21`, the growth is 95.6% with DU-145 prostate; 101% in the assay with K-562 leukemia; 107% in the assay with MALME-3M melanoma; 94.6% with MDA-MB-231 breast; 104% in the assay on RXF 393 renal; 78.5% in the assay with SF-268 CNS. The growth with SF-295 CNS is 113%; with SF-539 CNS it was 96.4%; in the assay on UACC-257 melanoma, 101%; with M14 melanoma, 101%.
Regarding `O=C1Nc2cc(OC(F)(F)F)ccc2Oc2ccc(-c3ccnc(N4CC[C@H](O)C4)c3)cc21`, the growth in the assay on DU-145 prostate is -39.1% (active); with K-562 leukemia it was 5.41% (active); in the assay on MALME-3M melanoma, 39.4%; with MDA-MB-231 breast it was 17.2%; in the assay with RXF 393 renal, -10% (active); in the assay on SF-268 CNS, 19.1%. Moreover, the growth in the assay with SF-295 CNS is 3.93% (active); with SF-539 CNS, -28.7% (active); with UACC-257 melanoma, 72%; with M14 melanoma, -1.7% (active).

Values taken from PubChem BioAssay (NCI).
